Data on 2 compounds can be found in ChEMBL document CHEMBL3988442, “University of Dundee, Small-Polar-MMV Screening Library” (2021).

“And” between values parts separate entries of the source, which are not always exact repeats. Identical values can stand only once. For part of these data: Measured potencies and affinities stand elsewhere.

Holding throughout (parameters): scale not given: direction of the effect not stated beside the values
Assay [1] addresses Protein translocase subunit SecA (Escherichia coli (strain K12)) (UniProt P10408). Kind of assay: Assay to Identify E. coli SecA ATPase Inhibitors. Format: functional. The note with it: 30 µM.
Assay [2] has as its target T1, Ubiquitin-activating enzyme e1, putative (Leishmania donovani (strain BPK282A1)) (UniProt E9BSI1).
T1 sequence (whole entry): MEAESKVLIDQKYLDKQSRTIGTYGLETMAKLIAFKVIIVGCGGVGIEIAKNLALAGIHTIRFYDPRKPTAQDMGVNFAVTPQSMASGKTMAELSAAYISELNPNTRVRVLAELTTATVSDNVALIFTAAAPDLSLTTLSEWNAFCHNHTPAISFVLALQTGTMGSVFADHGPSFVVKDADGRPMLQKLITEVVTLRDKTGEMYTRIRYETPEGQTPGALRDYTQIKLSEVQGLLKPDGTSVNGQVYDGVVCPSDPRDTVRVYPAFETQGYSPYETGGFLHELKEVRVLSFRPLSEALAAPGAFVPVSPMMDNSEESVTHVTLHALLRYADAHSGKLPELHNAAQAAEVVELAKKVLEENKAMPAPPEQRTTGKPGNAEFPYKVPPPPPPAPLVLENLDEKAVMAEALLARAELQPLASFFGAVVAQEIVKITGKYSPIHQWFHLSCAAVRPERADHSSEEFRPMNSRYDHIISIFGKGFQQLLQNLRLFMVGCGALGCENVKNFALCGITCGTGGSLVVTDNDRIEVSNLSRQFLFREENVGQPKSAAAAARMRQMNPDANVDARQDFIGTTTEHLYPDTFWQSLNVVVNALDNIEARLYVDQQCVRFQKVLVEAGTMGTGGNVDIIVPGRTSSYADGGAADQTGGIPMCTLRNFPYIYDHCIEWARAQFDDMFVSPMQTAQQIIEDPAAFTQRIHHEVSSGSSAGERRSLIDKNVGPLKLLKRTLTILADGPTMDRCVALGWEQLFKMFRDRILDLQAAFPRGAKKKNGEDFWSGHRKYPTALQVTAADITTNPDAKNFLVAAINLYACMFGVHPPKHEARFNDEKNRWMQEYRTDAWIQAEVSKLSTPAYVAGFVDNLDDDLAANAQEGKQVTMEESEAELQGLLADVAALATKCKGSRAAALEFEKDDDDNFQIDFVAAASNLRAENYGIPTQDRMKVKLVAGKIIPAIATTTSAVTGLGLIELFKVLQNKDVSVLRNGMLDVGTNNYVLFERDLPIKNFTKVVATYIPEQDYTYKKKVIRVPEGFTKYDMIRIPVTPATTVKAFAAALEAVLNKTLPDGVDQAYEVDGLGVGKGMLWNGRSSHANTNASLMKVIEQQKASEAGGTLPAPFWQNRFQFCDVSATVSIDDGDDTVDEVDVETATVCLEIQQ
Description: Leishmania donovani Ubiquitin Activating Enzyme (LdE1). Format: functional. The note with it: 30 µM.

For assay [3], the target named is T2, Aspartate--tRNA(Asp/Asn) ligase (Mycobacterium tuberculosis (strain ATCC 25618 / H37Rv)) (UniProt P9WFW3). Also: in the data most compounds retested in dose-response had high values.
T2 sequence (whole entry): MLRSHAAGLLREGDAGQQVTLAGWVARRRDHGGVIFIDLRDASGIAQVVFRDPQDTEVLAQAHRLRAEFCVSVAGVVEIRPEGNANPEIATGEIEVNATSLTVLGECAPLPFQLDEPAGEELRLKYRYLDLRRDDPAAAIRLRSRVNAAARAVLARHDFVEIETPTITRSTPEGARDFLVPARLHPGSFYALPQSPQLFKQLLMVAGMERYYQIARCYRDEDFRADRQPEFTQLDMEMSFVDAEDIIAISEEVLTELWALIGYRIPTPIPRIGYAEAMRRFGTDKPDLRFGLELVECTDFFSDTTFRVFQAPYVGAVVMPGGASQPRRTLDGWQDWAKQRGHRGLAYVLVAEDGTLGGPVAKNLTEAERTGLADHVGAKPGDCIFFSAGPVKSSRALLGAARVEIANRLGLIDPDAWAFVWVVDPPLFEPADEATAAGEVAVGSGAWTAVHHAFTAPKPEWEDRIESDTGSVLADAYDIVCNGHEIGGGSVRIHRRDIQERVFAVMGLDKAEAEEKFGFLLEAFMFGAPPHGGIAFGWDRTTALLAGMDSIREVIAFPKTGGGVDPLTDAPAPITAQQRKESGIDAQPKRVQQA
Description: Assay for Asp RNA synthetase-1 from Mycobacterium tuberculosis. In kind it is functional. The conditions noted are these: 30 µM.

In assay [4] the target is AMP-activated protein kinase, AMPK (Homo sapiens) (UniProt P54646+O43741+P54619+Q9UGJ0+Q9Y478+Q13131+Q9UGI9). Kind of assay: AMP-dependent Kinase enzyme assay. An in vitro enzyme assay that detects ADP turnover that is directly proportional to AMPK activity. This uses naive AMPK that is activated during the assay with MK-8722. Format: functional. The note with it: 30 µM.

Assay [5] concerns the target Sialic acid-binding Ig-like lectin 9 (Homo sapiens) (UniProt Q9Y336). Kind of assay: Hs-Siglec9 ALPHAscreen SOP 20170721. The note with it: 10 µM.
Another assay has as its system Trypanosoma cruzi. Description: Trypanosoma cruzi phosphomannomutase and mannose-1-phosphate guanylyltransferase assay. In kind it is functional. The note with it: 10 µM.
The target in assay [6] is T3, Arginase-2, mitochondrial (Homo sapiens) (UniProt P78540).
T3 sequence (whole entry): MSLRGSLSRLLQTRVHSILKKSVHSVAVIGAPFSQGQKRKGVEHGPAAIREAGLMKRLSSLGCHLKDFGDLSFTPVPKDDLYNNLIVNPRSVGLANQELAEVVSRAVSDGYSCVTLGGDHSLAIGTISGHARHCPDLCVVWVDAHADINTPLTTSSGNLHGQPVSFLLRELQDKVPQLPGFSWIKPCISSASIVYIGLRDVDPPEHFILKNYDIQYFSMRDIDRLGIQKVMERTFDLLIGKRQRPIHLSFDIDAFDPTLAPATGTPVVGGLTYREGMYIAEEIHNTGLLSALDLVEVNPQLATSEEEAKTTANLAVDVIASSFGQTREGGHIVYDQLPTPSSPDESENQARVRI
Description: in vitro enzyme assay to detect the production of urea directly proportional to the activity of Arginase II. Also: in the data most compounds retested in dose-response had high values. Format: functional. The conditions noted are these: 33.3 µM.

The target of assay [7] is T4, Proteasome subunit beta (Trypanosoma cruzi) (UniProt O96673).
T4 sequence (whole entry): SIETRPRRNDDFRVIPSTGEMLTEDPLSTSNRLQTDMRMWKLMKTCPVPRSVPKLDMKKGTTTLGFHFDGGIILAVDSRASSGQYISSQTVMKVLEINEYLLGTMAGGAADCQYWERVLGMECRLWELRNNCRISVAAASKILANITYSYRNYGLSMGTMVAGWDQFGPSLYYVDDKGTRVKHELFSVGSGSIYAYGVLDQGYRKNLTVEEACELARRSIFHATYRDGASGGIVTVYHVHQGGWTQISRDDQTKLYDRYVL
Description: Trypanosoma cruzi proteasome chymotrypsin-like activity (TcProtChymo) assay. Also: in the data most compounds retested in dose-response had high values. Format: functional. The note with it: 9.37 µM.

The subject of a further assay is N/A. Description: Trypanosoma cruzi proteasome luciferase counter-screen. Format: functional. The conditions noted are these: 9.37 µM.
The species entered for a further assay is Homo sapiens. Kind of assay: To identify inhibition of the IFN signalling (Jak-Stat) pathway via expression of an eGFP reporter gene under the control of an IFN-stimulated response element (ISRE) containing MxA promoter. The conditions noted are these: 30 µM. Format: functional. For orientation: Reporter assays use an easily measured gene product as a stand-in for the process of interest.

In assay [8] the target is Shiga toxin 2 (Escherichia coli O157:H7) (UniProt P09385+P09386). Kind of assay: E. coli 0.157:H7 Shiga Toxin SOP - stx2 screening assay. In kind it is functional. The conditions noted are these: 30 µM.
For assay [9], the target named is T5, Tyrosyl-tRNA synthetase, putative (Trypanosoma cruzi (strain CL Brener)) (UniProt Q4DSP6).
T5 sequence (whole entry): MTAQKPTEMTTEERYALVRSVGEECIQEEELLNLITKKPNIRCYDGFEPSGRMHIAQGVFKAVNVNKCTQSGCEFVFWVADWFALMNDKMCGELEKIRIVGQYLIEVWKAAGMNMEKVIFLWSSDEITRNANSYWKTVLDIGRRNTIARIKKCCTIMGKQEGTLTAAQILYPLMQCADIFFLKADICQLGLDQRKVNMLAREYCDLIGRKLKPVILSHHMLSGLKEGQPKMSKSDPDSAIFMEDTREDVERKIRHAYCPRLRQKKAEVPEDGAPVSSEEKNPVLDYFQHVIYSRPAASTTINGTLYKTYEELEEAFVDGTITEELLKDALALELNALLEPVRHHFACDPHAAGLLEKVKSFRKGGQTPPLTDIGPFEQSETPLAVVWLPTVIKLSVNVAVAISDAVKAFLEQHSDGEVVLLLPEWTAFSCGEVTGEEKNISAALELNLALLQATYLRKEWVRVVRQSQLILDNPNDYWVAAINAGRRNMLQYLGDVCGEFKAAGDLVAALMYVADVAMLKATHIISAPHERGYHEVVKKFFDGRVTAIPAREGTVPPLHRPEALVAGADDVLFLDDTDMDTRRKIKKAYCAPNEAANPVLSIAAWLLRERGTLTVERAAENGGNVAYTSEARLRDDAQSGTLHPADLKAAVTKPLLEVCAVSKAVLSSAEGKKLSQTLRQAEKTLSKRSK
Kind of assay: Trypanosoma cruzi tyrosyl tRNA synthetase (TcYRS) _High Tyrosine SOP. Also: in the data most compounds retested in dose-response had high values. Format: functional. The note with it: 30 µM.

The target of assay [10] is T5, Tyrosyl-tRNA synthetase, putative (Trypanosoma cruzi (strain CL Brener)). Description: Trypanosoma cruzi tyrosyl tRNA synthetase (TcYRS) SOP. In kind it is functional. The conditions noted are these: 30 µM.
Assay [11] has as its target Chromo domain-containing protein 1 (Saccharomyces cerevisiae (strain ATCC 204508 / S288c) (Baker's yeast)) (UniProt P32657). Kind of assay: ScCHD-1 Enzyme Inhibition Assay. Also: in the data most compounds retested in dose-response had high values. In kind it is functional. The conditions noted are these: 30 µM.

Chain of Sialic acid-binding Ig-like lectin 9 (Homo sapiens) (Q9Y336 whole entry): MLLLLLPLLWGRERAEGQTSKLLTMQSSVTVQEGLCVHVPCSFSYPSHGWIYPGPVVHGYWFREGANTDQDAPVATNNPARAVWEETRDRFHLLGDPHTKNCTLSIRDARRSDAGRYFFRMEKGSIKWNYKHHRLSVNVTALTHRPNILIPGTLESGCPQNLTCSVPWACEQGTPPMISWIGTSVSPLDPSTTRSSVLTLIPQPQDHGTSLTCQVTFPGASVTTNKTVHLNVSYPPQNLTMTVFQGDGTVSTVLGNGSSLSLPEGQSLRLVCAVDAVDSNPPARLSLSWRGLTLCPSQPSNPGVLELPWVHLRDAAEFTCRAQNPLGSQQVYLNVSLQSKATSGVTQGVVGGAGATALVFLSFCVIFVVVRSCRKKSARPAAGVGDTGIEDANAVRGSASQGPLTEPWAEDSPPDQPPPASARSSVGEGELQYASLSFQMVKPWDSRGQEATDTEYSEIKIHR
Chain of Chromo domain-containing protein 1 (Saccharomyces cerevisiae (strain ATCC 204508 / S288c) (Baker's yeast)) (P32657 whole entry, the tested form may be a part): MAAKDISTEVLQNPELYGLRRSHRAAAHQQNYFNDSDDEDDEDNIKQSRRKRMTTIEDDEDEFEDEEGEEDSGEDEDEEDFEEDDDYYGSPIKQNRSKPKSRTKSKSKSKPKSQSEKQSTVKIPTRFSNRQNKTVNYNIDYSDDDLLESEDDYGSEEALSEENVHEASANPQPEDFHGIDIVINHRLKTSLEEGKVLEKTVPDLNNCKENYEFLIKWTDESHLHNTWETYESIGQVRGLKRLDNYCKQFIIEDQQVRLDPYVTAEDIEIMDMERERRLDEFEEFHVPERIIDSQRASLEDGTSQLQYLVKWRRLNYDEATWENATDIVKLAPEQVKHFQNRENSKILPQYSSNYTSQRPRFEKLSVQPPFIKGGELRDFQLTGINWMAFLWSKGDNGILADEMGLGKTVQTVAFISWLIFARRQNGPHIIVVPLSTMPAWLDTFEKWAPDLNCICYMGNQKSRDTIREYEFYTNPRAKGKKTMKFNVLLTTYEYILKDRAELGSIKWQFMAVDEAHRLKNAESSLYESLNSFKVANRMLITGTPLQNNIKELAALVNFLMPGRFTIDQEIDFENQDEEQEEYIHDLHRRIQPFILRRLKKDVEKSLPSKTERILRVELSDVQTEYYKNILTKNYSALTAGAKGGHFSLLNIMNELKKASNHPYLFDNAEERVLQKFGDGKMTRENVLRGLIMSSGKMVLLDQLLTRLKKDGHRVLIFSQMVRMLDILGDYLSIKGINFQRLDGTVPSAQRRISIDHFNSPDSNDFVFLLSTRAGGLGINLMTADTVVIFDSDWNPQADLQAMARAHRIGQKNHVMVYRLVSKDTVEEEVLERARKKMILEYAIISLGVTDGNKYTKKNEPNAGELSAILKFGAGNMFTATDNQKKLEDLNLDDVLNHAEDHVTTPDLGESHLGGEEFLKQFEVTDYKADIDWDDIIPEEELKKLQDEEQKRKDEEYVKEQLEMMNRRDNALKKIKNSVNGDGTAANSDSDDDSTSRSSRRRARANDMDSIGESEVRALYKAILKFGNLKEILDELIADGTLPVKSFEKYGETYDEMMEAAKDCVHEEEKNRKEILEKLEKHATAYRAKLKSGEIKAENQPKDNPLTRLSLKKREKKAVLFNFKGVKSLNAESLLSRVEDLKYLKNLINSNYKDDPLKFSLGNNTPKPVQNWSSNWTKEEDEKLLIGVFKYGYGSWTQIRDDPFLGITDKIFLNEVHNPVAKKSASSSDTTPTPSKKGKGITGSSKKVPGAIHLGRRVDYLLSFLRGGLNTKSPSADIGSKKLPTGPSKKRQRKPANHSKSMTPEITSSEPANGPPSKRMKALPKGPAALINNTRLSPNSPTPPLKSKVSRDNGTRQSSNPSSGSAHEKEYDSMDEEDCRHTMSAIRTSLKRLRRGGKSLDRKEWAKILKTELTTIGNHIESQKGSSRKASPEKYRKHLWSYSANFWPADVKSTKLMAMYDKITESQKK
Chain of Protein translocase subunit SecA (Escherichia coli (strain K12)) (P10408 whole entry): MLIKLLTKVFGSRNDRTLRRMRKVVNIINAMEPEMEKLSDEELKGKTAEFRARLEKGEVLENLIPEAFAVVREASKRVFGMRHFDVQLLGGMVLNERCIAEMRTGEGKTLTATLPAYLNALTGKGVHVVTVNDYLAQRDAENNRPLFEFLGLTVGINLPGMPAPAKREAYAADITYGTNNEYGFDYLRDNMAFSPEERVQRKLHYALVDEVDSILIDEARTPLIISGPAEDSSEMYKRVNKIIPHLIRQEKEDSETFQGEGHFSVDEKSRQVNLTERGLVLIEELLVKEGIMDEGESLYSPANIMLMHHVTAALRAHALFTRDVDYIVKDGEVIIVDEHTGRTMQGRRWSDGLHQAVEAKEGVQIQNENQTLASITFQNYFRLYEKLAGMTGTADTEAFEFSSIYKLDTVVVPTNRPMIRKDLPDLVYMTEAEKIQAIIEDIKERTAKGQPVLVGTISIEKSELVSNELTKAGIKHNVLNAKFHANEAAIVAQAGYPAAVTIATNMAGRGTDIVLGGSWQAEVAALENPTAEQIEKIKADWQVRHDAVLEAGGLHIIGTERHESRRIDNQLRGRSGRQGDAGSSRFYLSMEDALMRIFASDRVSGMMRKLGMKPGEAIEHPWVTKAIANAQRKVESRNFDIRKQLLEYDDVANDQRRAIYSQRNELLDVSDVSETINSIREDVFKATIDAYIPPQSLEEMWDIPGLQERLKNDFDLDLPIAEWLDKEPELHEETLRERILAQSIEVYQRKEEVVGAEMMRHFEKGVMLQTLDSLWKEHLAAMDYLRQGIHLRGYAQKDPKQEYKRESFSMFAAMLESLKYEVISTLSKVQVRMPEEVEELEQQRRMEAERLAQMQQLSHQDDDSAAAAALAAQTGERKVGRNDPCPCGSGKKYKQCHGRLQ

With `CC(Cn1cccn1)NCc1csc(-c2cccs2)n1` (configuration not stated), the Percent Effect was -0.415% in assay [1]; 5.41% in [2]; -4.5% in [3]; -7.34% in assay [4]; -3.93% in [5]; -4.81% in the assay on Trypanosoma cruzi. Also, the Percent Effect in [6] is -0.802%; in assay [7] it was 79.3% and 83.2% and 84%; with N/A, 52.8% and 51.5%; in the assay filed under Homo sapiens it was 17.6%; in [8], 21.1%; in assay [9], 7.39%. Further, the Percent Effect is 13.6% in assay [10] and -4.55% in assay [11].
On to `CCN1CCC(c2cncc(N(C)C)n2)CC1`, for which the Percent Effect in [1] is -1.04%; in [2], 13.3%; in assay [3] it was -2.49%; in assay [4], 1.31%; in assay [5], -3.05%; with Trypanosoma cruzi, -2.76%. Further, the Percent Effect in [6] was -3.96%; in assay [7], 13.5%; in the assay listed under Homo sapiens it was 6.71%; in assay [8], -7.25%; in [9], 3.19%; in [10], 11.5%. Further, the Percent Effect in assay [11] is -4.48%.
